Results: the supplement of paper PMC11732987, “Enantioselective OTUD7B fragment discovery through chemoproteomics screening and high-throughput optimisation” (Communications Chemistry, 2025)

What was measured:
Experiment in all cases: log2 ratio of Biotin-Ahx-Ub-VS probe labelling (fragment/DMSO); higher = less target engagement (more negative = stronger competition), active = hit call of the paper (q ≤ 0.05, log2 ratio ≤ -1)
Details in all cases: compound concentration: 200 uM; treatment time: 3 h
OTUD6B = biological target: T1, OTUD6B (UniProt Q8N6M0)
T1 sequence (whole entry): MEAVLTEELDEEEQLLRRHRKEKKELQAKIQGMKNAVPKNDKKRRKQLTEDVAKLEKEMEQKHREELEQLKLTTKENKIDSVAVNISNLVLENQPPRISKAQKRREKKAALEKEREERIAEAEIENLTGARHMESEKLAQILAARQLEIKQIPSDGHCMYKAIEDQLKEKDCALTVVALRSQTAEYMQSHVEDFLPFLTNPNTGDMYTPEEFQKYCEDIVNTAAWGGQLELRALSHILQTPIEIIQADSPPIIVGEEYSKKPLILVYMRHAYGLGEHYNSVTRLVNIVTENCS
In short: (§1)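 HEK293T lysate in Tris/CHAPS/IGEPAL buffer with protease inhibitors (495 µg per sample) was given fragment at 200 µM or vehicle for 3 h, in triplicate. It then received Biotin-Ahx-Ub-VS at 0.5 µM final for 1 h. Labelled DUBs were NeutrAvidin-enriched, digested with LysC and trypsin, and run by diaPASEF LC-MS/MS. Values are average log2 fragment/vehicle ratios by unpaired t-test on global-median-normalised Spectronaut quantities of proteins with ≥2 unique peptides.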

OTUD7B = biological target: T2, OTUD7B (UniProt Q6GQQ9)
T2 sequence (whole entry): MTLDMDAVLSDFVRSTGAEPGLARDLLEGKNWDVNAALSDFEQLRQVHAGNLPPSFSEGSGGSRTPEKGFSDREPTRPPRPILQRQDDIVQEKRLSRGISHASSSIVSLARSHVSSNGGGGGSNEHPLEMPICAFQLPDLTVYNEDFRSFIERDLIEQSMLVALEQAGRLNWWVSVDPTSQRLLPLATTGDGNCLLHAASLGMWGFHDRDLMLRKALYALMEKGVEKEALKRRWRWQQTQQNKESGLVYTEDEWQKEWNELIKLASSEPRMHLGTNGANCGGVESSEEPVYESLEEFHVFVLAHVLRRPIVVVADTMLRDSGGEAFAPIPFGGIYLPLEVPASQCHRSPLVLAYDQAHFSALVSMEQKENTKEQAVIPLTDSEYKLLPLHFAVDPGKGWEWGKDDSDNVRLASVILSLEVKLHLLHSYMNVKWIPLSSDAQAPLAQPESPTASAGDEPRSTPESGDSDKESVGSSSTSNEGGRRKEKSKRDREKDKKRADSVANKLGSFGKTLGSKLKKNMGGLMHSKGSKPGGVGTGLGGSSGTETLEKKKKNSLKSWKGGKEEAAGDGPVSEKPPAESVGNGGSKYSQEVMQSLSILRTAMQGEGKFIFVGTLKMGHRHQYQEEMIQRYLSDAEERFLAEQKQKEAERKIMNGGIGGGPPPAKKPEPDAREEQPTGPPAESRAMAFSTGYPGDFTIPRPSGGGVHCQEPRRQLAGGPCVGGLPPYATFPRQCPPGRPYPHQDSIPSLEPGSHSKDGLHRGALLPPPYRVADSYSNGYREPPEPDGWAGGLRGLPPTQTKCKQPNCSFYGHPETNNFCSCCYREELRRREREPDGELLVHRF
In short: as §1

PRPF8 = PRPF8 (UniProt Q6P2Q9)
In short: as §1

PSMD7 = biological target: T3, PSMD7 (UniProt P51665)
T3 sequence (whole entry): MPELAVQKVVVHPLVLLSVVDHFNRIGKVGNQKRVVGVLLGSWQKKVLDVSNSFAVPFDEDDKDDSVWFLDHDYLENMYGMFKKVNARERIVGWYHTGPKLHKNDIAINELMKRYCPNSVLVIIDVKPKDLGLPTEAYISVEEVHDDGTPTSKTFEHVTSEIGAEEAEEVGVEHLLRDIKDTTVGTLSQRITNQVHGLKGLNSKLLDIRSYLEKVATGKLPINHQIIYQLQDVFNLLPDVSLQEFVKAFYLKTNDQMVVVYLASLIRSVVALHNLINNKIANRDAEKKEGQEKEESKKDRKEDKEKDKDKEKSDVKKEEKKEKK
In short: as §1

UCHL1 = UCHL1 (UniProt P09936)
In short: as §1

UCHL3 = biological target: T4, UCHL3 (UniProt P15374)
T4 sequence (whole entry): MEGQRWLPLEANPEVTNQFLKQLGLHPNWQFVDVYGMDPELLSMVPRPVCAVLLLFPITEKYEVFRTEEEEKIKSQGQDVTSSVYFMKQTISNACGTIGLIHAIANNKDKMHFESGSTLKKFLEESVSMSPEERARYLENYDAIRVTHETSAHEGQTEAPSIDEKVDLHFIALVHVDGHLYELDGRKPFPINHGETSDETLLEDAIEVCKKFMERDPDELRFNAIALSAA
In short: as §1

UCHL5 = biological target: T5, UCHL5 (UniProt Q9Y5K5)
T5 sequence (whole entry): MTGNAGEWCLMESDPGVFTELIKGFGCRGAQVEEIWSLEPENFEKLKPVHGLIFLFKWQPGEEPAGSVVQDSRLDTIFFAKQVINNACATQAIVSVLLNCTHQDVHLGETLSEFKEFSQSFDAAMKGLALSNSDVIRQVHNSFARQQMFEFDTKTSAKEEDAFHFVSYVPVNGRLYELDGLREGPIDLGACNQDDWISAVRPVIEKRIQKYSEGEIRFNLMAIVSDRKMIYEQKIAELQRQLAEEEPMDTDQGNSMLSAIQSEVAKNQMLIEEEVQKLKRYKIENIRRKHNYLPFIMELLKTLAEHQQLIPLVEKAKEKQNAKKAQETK
In short: as §1

USP10 = USP10 (UniProt Q14694)
In short: as §1

USP15 = biological target: T6, USP15 (UniProt Q9Y4E8)
T6 sequence (whole entry): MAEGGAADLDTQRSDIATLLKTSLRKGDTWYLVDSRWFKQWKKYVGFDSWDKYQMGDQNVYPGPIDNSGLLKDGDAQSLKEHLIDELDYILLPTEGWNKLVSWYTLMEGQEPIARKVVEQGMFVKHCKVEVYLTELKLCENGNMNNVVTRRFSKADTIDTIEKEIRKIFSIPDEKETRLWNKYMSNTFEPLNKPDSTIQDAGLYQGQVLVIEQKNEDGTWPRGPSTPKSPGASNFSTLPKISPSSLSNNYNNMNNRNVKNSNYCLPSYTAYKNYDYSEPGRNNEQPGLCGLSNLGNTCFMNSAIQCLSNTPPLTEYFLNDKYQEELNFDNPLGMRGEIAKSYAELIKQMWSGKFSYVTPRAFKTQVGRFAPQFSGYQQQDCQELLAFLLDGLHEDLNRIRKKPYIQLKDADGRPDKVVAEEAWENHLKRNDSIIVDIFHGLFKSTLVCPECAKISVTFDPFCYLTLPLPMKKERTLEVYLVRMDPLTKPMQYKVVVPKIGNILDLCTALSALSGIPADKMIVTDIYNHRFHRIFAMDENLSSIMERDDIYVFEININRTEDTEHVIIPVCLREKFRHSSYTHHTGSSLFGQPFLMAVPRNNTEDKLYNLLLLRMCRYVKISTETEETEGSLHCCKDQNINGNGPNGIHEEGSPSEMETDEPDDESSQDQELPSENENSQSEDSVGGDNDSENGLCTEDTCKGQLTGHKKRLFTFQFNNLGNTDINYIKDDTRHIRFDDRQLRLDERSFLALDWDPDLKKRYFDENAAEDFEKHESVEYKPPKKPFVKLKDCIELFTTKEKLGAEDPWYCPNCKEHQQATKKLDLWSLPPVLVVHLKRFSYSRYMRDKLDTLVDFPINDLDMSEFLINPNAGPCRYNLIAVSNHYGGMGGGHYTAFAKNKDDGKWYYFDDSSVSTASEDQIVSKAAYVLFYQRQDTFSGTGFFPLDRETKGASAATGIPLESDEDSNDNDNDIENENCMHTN
In short: as §1

USP16 = USP16 (UniProt Q9Y5T5)
In short: as §1

Measured: log2 ratio of Biotin-Ahx-Ub-VS probe labelling

Chain of USP16 (Q9Y5T5 whole entry, looked up): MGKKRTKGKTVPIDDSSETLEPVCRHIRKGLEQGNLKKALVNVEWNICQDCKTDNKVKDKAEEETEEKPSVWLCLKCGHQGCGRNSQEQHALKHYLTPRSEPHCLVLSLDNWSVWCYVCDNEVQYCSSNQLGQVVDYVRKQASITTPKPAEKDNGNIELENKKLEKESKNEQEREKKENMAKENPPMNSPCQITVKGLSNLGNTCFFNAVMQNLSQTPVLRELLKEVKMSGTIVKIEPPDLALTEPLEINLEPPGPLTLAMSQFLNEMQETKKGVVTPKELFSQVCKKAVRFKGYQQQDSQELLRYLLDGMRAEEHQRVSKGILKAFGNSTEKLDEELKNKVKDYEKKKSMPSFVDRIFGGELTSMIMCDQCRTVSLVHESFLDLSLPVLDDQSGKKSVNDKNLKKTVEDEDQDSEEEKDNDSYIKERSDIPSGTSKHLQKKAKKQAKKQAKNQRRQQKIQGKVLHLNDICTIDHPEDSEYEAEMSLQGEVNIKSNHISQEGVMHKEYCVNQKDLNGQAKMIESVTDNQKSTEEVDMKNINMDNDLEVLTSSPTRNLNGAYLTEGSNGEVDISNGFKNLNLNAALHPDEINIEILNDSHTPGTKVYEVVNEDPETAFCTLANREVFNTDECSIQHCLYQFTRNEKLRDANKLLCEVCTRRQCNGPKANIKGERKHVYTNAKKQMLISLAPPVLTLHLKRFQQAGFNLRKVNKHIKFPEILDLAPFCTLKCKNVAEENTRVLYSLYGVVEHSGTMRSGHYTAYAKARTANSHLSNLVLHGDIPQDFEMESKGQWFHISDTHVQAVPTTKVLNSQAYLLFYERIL
Chain of USP10 (Q14694 whole entry): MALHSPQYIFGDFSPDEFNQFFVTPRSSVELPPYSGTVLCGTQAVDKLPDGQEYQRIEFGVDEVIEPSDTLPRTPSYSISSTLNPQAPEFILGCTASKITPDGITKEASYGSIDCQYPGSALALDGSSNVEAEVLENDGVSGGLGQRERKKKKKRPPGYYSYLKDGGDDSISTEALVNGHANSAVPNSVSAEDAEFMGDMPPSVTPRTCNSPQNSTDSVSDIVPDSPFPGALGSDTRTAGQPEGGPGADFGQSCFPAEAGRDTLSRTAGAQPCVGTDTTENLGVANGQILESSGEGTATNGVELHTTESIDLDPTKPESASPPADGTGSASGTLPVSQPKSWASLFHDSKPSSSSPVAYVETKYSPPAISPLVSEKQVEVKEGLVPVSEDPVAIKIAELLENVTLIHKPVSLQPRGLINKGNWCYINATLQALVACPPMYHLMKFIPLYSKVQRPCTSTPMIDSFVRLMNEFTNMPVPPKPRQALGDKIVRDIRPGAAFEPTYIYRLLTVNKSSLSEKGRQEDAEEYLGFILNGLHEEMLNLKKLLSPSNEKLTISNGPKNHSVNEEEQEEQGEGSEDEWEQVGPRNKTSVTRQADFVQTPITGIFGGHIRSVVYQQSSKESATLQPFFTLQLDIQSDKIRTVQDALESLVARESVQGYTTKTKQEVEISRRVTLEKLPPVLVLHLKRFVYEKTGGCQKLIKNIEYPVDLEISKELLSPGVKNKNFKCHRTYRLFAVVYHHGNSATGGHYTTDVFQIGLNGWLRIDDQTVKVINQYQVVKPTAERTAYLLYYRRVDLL
Chain of UCHL1 (P09936 whole entry, looked up): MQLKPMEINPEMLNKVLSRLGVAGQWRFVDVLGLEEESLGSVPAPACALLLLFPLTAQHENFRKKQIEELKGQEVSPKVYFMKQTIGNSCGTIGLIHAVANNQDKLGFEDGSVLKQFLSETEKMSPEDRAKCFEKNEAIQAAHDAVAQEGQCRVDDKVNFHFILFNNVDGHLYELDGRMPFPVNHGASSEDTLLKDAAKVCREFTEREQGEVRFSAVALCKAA

O=C(CCl)Nc1ccccc1C(F)(F)F
inactive: OTUD6B -0.447 | OTUD7B -0.668 | PRPF8 0.155 | PSMD7 -0.0779 | UCHL1 -0.977 | UCHL3 0.2 | UCHL5 -0.341 | USP10 -0.0659 | USP15 -0.122 | USP16 -0.0895
